# Results as given in the supplement of paper PMC4466140.
# Legend:
# Assay in all cases: SPOT peptide array binding signal intensity (averaged, normalized) (arbitrary units (background-subtracted, floor 0; scale differs between SH3 domains)); higher = stronger binding of the SH3 domain to the peptide
# AgAbp1 = molecular target: AgAbp1
# Procedure: (§1)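 GST-tagged SH3 domains from S. cerevisiae (Sc), A. gossypii (Ag), C. albicans (Ca) and S. pombe (Sp) were incubated at 10 ug/ml overnight at 4 C on cellulose SPOT membranes carrying 292 synthetic 15-mer peptides mined from the S. cerevisiae proteome (cysteines replaced by serines). Binding was detected with anti-GST antibody, HRP secondary and chemiluminescence, quantified with Genespotter, and reported as normalized spot intensities averaged over biological replicates.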
# AgBbc1 = molecular target: AgBbc1
# Procedure: as §1
# AgBem1-D1 = molecular target: AgBem1-D1
# Procedure: as §1
# AgBzz1-D1 = molecular target: AgBzz1-D1
# Procedure: as §1
# AgBzz1-D2 = molecular target: AgBzz1-D2
# Procedure: as §1
# AgCyk3 = molecular target: AgCyk3
# Procedure: as §1
# AgFus1 = molecular target: AgFus1
# Procedure: as §1
# AgHof1 = molecular target: AgHof1
# Procedure: as §1
# AgHse1 = molecular target: AgHse1
# Procedure: as §1
# AgLsb1 = molecular target: AgLsb1
# Procedure: as §1
# AgLsb4 = molecular target: AgLsb4
# Procedure: as §1
# AgMyo5 = molecular target: AgMyo5
# Procedure: as §1
# AgNbp2 = molecular target: AgNbp2
# Procedure: as §1
# AgRvs167 = molecular target: AgRvs167
# Procedure: as §1
# AgSho1 = molecular target: AgSho1
# Procedure: as §1
# AgSla1-D1-D2 = molecular target: AgSla1-D1-D2
# Procedure: as §1
# AgSla1-D3 = molecular target: AgSla1-D3
# Procedure: as §1
# CaAbp1-D1 = molecular target: CaAbp1-D1
# Procedure: as §1
# CaAbp1-D2 = molecular target: CaAbp1-D2
# Procedure: as §1
# CaBbc1 = molecular target: CaBbc1
# Procedure: as §1
# CaBem1-D1 = molecular target: CaBem1-D1
# Procedure: as §1
# CaBzz1-D1 = molecular target: CaBzz1-D1
# Procedure: as §1
# CaBzz1-D2 = molecular target: CaBzz1-D2
# Procedure: as §1
# CaCyk3 = molecular target: CaCyk3
# Procedure: as §1
# CaFus1 = molecular target: CaFus1
# Procedure: as §1
# CaHof1 = molecular target: CaHof1
# Procedure: as §1
# CaHse1 = molecular target: CaHse1
# Procedure: as §1
# CaLsb1 = molecular target: CaLsb1
# Procedure: as §1
# CaLsb4 = molecular target: CaLsb4
# Procedure: as §1
# CaMyo5 = molecular target: CaMyo5
# Procedure: as §1
# CaNbp2 = molecular target: CaNbp2
# Procedure: as §1
# CaRvs167 = molecular target: CaRvs167
# Procedure: as §1
# CaRvs167-3 = molecular target: CaRvs167-3
# Procedure: as §1
# CaSho1 = molecular target: CaSho1
# Procedure: as §1
# CaSla1-D1-D2 = molecular target: CaSla1-D1-D2
# Procedure: as §1
# CaSla1-D3 = molecular target: CaSla1-D3
# Procedure: as §1
# ScAbp1 = molecular target: ScAbp1
# Procedure: as §1
# ScBbc1 = molecular target: ScBbc1
# Procedure: as §1
# ScBem1-D1 = molecular target: ScBem1-D1
# Procedure: as §1
# ScBzz1-D1 = molecular target: ScBzz1-D1
# Procedure: as §1
# ScBzz1-D2 = molecular target: ScBzz1-D2
# Procedure: as §1
# ScCyk3 = molecular target: ScCyk3
# Procedure: as §1
# ScFus1 = molecular target: ScFus1
# Procedure: as §1
# ScHof1 = molecular target: ScHof1
# Procedure: as §1
# ScHse1 = molecular target: ScHse1
# Procedure: as §1
# ScLsb1 = molecular target: ScLsb1
# Procedure: as §1
# ScLsb2 = molecular target: ScLsb2
# Procedure: as §1
# ScLsb3 = molecular target: ScLsb3
# Procedure: as §1
# ScLsb4 = molecular target: ScLsb4
# Procedure: as §1
# ScMyo3 = molecular target: ScMyo3
# Procedure: as §1
# ScMyo5 = molecular target: ScMyo5
# Procedure: as §1
# ScNbp2 = molecular target: ScNbp2
# Procedure: as §1
# ScPex13 = molecular target: ScPex13
# Procedure: as §1
# ScRvs167 = molecular target: ScRvs167
# Procedure: as §1
# ScSho1 = molecular target: ScSho1
# Procedure: as §1
# ScSla1-D1-D2 = molecular target: ScSla1-D1-D2
# Procedure: as §1
# ScSla1-D3 = molecular target: ScSla1-D3
# Procedure: as §1
# SpAbp1-D1 = molecular target: SpAbp1-D1
# Procedure: as §1
# SpBbc1 = molecular target: SpBbc1
# Procedure: as §1
# SpBzz1-D1 = molecular target: SpBzz1-D1
# Procedure: as §1
# SpBzz1-D2 = molecular target: SpBzz1-D2
# Procedure: as §1
# SpCyk3 = molecular target: SpCyk3
# Procedure: as §1
# SpHof1 = molecular target: SpHof1
# Procedure: as §1
# SpHof1-2 = molecular target: SpHof1-2
# Procedure: as §1
# SpHof1-3 = molecular target: SpHof1-3
# Procedure: as §1
# SpHse1 = molecular target: SpHse1
# Procedure: as §1
# SpLsb1 = molecular target: SpLsb1
# Procedure: as §1
# SpLsb4 = molecular target: SpLsb4
# Procedure: as §1
# SpMyo1 = molecular target: SpMyo1
# Procedure: as §1
# SpNbp2 = molecular target: SpNbp2
# Procedure: as §1
# SpPex13 = molecular target: SpPex13
# Procedure: as §1
# SpRvs167 = molecular target: SpRvs167
# Procedure: as §1
# SpSla1-D1-D2 = molecular target: SpSla1-D1-D2
# Procedure: as §1
# SpSla1-D3 = molecular target: SpSla1-D3
# Procedure: as §1
binder,measurement,setting,value
YHSRRHPLALGFKYV,SPOT peptide array binding signal intensity,AgAbp1,25.5
same,SPOT peptide array binding signal intensity,AgBbc1,12
same,SPOT peptide array binding signal intensity,AgBem1-D1,86
same,SPOT peptide array binding signal intensity,AgBzz1-D1,≤ 0
same,SPOT peptide array binding signal intensity,AgBzz1-D2,≤ 0
same,SPOT peptide array binding signal intensity,AgCyk3,4
same,SPOT peptide array binding signal intensity,AgFus1,566
same,SPOT peptide array binding signal intensity,AgHof1,19
same,SPOT peptide array binding signal intensity,AgHse1,187
same,SPOT peptide array binding signal intensity,AgLsb1,2
same,SPOT peptide array binding signal intensity,AgLsb4,2
same,SPOT peptide array binding signal intensity,AgMyo5,3.25
same,SPOT peptide array binding signal intensity,AgNbp2,41.5
same,SPOT peptide array binding signal intensity,AgRvs167,7.67
same,SPOT peptide array binding signal intensity,AgSho1,26
same,SPOT peptide array binding signal intensity,AgSla1-D1-D2,26
same,SPOT peptide array binding signal intensity,AgSla1-D3,17
same,SPOT peptide array binding signal intensity,CaAbp1-D1,156
same,SPOT peptide array binding signal intensity,CaAbp1-D2,81.5
same,SPOT peptide array binding signal intensity,CaBbc1,6.75
same,SPOT peptide array binding signal intensity,CaBem1-D1,121
same,SPOT peptide array binding signal intensity,CaBzz1-D1,64
same,SPOT peptide array binding signal intensity,CaBzz1-D2,22
same,SPOT peptide array binding signal intensity,CaCyk3,4
same,SPOT peptide array binding signal intensity,CaFus1,630
same,SPOT peptide array binding signal intensity,CaHof1,4.5
same,SPOT peptide array binding signal intensity,CaHse1,38.5
same,SPOT peptide array binding signal intensity,CaLsb1,1.75
same,SPOT peptide array binding signal intensity,CaLsb4,≤ 0
same,SPOT peptide array binding signal intensity,CaMyo5,38.5
same,SPOT peptide array binding signal intensity,CaNbp2,204
same,SPOT peptide array binding signal intensity,CaRvs167,44
same,SPOT peptide array binding signal intensity,CaRvs167-3,103
same,SPOT peptide array binding signal intensity,CaSho1,153
same,SPOT peptide array binding signal intensity,CaSla1-D1-D2,124
same,SPOT peptide array binding signal intensity,CaSla1-D3,23.5
same,SPOT peptide array binding signal intensity,ScAbp1,54
same,SPOT peptide array binding signal intensity,ScBbc1,2.75
same,SPOT peptide array binding signal intensity,ScBem1-D1,58
same,SPOT peptide array binding signal intensity,ScBzz1-D1,1.5
same,SPOT peptide array binding signal intensity,ScBzz1-D2,40.5
same,SPOT peptide array binding signal intensity,ScCyk3,13.5
same,SPOT peptide array binding signal intensity,ScFus1,368
same,SPOT peptide array binding signal intensity,ScHof1,16.5
same,SPOT peptide array binding signal intensity,ScHse1,480
same,SPOT peptide array binding signal intensity,ScLsb1,1.5
same,SPOT peptide array binding signal intensity,ScLsb2,6.5
same,SPOT peptide array binding signal intensity,ScLsb3,≤ 0
same,SPOT peptide array binding signal intensity,ScLsb4,12
same,SPOT peptide array binding signal intensity,ScMyo3,18.8
same,SPOT peptide array binding signal intensity,ScMyo5,24.2
same,SPOT peptide array binding signal intensity,ScNbp2,102
same,SPOT peptide array binding signal intensity,ScPex13,10.5
same,SPOT peptide array binding signal intensity,ScRvs167,31.2
same,SPOT peptide array binding signal intensity,ScSho1,592
same,SPOT peptide array binding signal intensity,ScSla1-D1-D2,65
same,SPOT peptide array binding signal intensity,ScSla1-D3,4.75
same,SPOT peptide array binding signal intensity,SpAbp1-D1,130
same,SPOT peptide array binding signal intensity,SpBbc1,8.75
same,SPOT peptide array binding signal intensity,SpBzz1-D1,122
RPPRPPPKPLHLRTE,SPOT peptide array binding signal intensity,AgAbp1,1720
same,SPOT peptide array binding signal intensity,AgBbc1,559
same,SPOT peptide array binding signal intensity,AgBem1-D1,113
same,SPOT peptide array binding signal intensity,AgBzz1-D1,270
same,SPOT peptide array binding signal intensity,AgBzz1-D2,69
same,SPOT peptide array binding signal intensity,AgCyk3,≤ 0
same,SPOT peptide array binding signal intensity,AgFus1,5.5
same,SPOT peptide array binding signal intensity,AgHof1,50
same,SPOT peptide array binding signal intensity,AgHse1,178
same,SPOT peptide array binding signal intensity,AgLsb1,27
same,SPOT peptide array binding signal intensity,AgLsb4,52
same,SPOT peptide array binding signal intensity,AgMyo5,8.25
same,SPOT peptide array binding signal intensity,AgNbp2,1310
same,SPOT peptide array binding signal intensity,AgRvs167,12.3
same,SPOT peptide array binding signal intensity,AgSho1,836
same,SPOT peptide array binding signal intensity,AgSla1-D1-D2,28
same,SPOT peptide array binding signal intensity,AgSla1-D3,14
same,SPOT peptide array binding signal intensity,CaAbp1-D1,913
same,SPOT peptide array binding signal intensity,CaAbp1-D2,4480
same,SPOT peptide array binding signal intensity,CaBbc1,626
same,SPOT peptide array binding signal intensity,CaBem1-D1,314
same,SPOT peptide array binding signal intensity,CaBzz1-D1,1940
same,SPOT peptide array binding signal intensity,CaBzz1-D2,405
same,SPOT peptide array binding signal intensity,CaCyk3,29
same,SPOT peptide array binding signal intensity,CaFus1,61.5
same,SPOT peptide array binding signal intensity,CaHof1,1
same,SPOT peptide array binding signal intensity,CaHse1,1310
same,SPOT peptide array binding signal intensity,CaLsb1,0.5
same,SPOT peptide array binding signal intensity,CaLsb4,1080
same,SPOT peptide array binding signal intensity,CaMyo5,2
same,SPOT peptide array binding signal intensity,CaNbp2,567
same,SPOT peptide array binding signal intensity,CaRvs167,67
same,SPOT peptide array binding signal intensity,CaRvs167-3,4.75
same,SPOT peptide array binding signal intensity,CaSho1,148
same,SPOT peptide array binding signal intensity,CaSla1-D1-D2,1990
same,SPOT peptide array binding signal intensity,CaSla1-D3,97.5
same,SPOT peptide array binding signal intensity,ScAbp1,3670
same,SPOT peptide array binding signal intensity,ScBbc1,57.5
same,SPOT peptide array binding signal intensity,ScBem1-D1,4
same,SPOT peptide array binding signal intensity,ScBzz1-D1,49
same,SPOT peptide array binding signal intensity,ScBzz1-D2,26
same,SPOT peptide array binding signal intensity,ScCyk3,1
same,SPOT peptide array binding signal intensity,ScFus1,8
same,SPOT peptide array binding signal intensity,ScHof1,0.5
same,SPOT peptide array binding signal intensity,ScHse1,131
same,SPOT peptide array binding signal intensity,ScLsb1,90
same,SPOT peptide array binding signal intensity,ScLsb2,8
same,SPOT peptide array binding signal intensity,ScLsb3,2810
same,SPOT peptide array binding signal intensity,ScLsb4,58
same,SPOT peptide array binding signal intensity,ScMyo3,72.8
same,SPOT peptide array binding signal intensity,ScMyo5,163
same,SPOT peptide array binding signal intensity,ScNbp2,1770
same,SPOT peptide array binding signal intensity,ScPex13,1500
same,SPOT peptide array binding signal intensity,ScRvs167,375
same,SPOT peptide array binding signal intensity,ScSho1,1530
same,SPOT peptide array binding signal intensity,ScSla1-D1-D2,2390
same,SPOT peptide array binding signal intensity,ScSla1-D3,4.5
same,SPOT peptide array binding signal intensity,SpAbp1-D1,2570
same,SPOT peptide array binding signal intensity,SpBbc1,6
same,SPOT peptide array binding signal intensity,SpBzz1-D1,1060
same,SPOT peptide array binding signal intensity,SpBzz1-D2,43
same,SPOT peptide array binding signal intensity,SpCyk3,≤ 0
same,SPOT peptide array binding signal intensity,SpHof1,65
same,SPOT peptide array binding signal intensity,SpHof1-2,15.5
same,SPOT peptide array binding signal intensity,SpHof1-3,237
same,SPOT peptide array binding signal intensity,SpHse1,216
same,SPOT peptide array binding signal intensity,SpLsb1,582
same,SPOT peptide array binding signal intensity,SpLsb4,1950
same,SPOT peptide array binding signal intensity,SpMyo1,318
same,SPOT peptide array binding signal intensity,SpNbp2,22
same,SPOT peptide array binding signal intensity,SpPex13,17
same,SPOT peptide array binding signal intensity,SpRvs167,865
same,SPOT peptide array binding signal intensity,SpSla1-D1-D2,13.5
same,SPOT peptide array binding signal intensity,SpSla1-D3,4
